Assay outcomes from PubChem.
An excerpt weighted towards active compounds, which were near 10% of everything screened.
PNC inhibitor: inhibitors of perinucleolar compartment assembly; PC3M PTB-GFP, PNC prevalence imaging, 16 h; stronger effect = lower value; activity change (PNC), negative = inhibition, % at 10 µM; hit rate 3.1% among 140,000;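 active = readout at or below -70, meaning at least 70% loss of cells showing the perinucleolar compartment, a nuclear body marking cancer cells; inconclusive = readout between -30 and a set limit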;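 note: plate controls were DMSO wells for no effect and camptothecin positive control wells for full effect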
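Read-out is percentage of cells bearing a perinucleolar compartment, from automated 20x imaging of fixed, Hoechst-stained PC3M PTB-GFP cells. Cells were seeded 4 h, then exposed 16 h to compound (23 nl of library stock) in duplicate plates.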
ALDH1A1 block: inhibitors of human aldehyde dehydrogenase 1A1; P00352; Potency, µM (titrated, usually from 75.3 µM), for inactives: top-dose activity, negative = inhibition, usual class: inhibitors; hit rate 7.3% among 220,000; AID 1030; Purified ALDH1A1, NADH fluorescence, propionaldehyde substrate; active = well fitted inhibition curve with a large enough effect, not every such curve was filed as active; inconclusive = small, poorly fitted or top-dose-only effect, or another doubt; inactive = no such curve, though single readings can be large or run the other way;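 note: potency is the fitted concentration of half-maximal effect; plate controls were no enzyme wells and a reference inhibitor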
aGal spleen mod: inhibits or activates alpha-galactosidase in human spleen homogenate; hit rate 0.008% among 240,000; human spleen homogenate, 4MU-alpha-Gal fluorescence, 40 min; P06280; Potency, µM (series often up to 80 µM), inactives show at the highest dose activity change, negative = inhibition, most hits filed as inhibitors;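 note: potency is the fitted concentration of half-maximal effect; 0% = enzyme with vehicle and -100% = no enzyme basal signal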
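Human spleen homogenate (1 ug) was the enzyme source, with 4-methylumbelliferyl-alpha-D-galactopyranoside (1 mM final) in pH 5.0 citrate buffer with 0.01% Tween-20. Compounds were titrated; after 40 min at 37C, NaOH/glycine stop, 4-MU fluorescence read; AC50 from Hill fits.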
12-hLO inh: 12-hLO (ALOX12) enzyme inhibition. purified 12-hLO, xylenol orange hydroperoxide absorbance. Potency, µM (top dose mostly 57.1 µM), inactives show top-dose activity change, negative = inhibition, hits mostly inhibitors. hit rate 0.12% among 150,000. AID 1452; note: potency is the fitted concentration of half-maximal effect; nearly all actives have a fitted effect of over 55% in size
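Hydroperoxide output read as Fe(III)-xylenol orange absorbance, 573-to-405 nm ratio, after 30 min reaction with 40 uM arachidonic acid. Enzyme: 150 nM purified human 12hLO, 15 min compound preincubation; 25 mM Hepes pH 7.0, room temperature.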
HPGD block: inhibitors of human 15-hydroxyprostaglandin dehydrogenase (HPGD) | P15428 | purified HPGD, NADH fluorescence kinetic, PGE2 substrate | Potency, µM, for inactives: top-dose activity change, negative = inhibition, usual class: inhibitors | hit rate 4.3% among 150,000; active = well fitted inhibition curve with a large enough effect, not every such curve was filed as active; inconclusive = small, poorly fitted or top-dose-only effect, or another doubt; inactive = no such curve, though single readings can be large or run the other way; note: potency is the fitted concentration of half-maximal effect
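NADH formation kinetics: reaction with 30 uM PGE2 and 1 mM NAD+ (final), 20 nM enzyme, Tris-HCl pH 8 with Tween 20, after 15 min compound preincubation at room temperature. Fluorescence change, last versus first of five reads.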
GLA inh pH 4.5: blocks human alpha-galactosidase A at pH 4.5; P06280; purified enzyme, 4-MU-alpha-Gal fluorescence, pH 4.5; activity change, negative = inhibition, % at 105 µM; 230,000 tested, under 10 active; AID 1467;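 note: 0% = full activity with enzyme and -100% = basal without enzyme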
Target sequence (P06280 whole entry, looked up): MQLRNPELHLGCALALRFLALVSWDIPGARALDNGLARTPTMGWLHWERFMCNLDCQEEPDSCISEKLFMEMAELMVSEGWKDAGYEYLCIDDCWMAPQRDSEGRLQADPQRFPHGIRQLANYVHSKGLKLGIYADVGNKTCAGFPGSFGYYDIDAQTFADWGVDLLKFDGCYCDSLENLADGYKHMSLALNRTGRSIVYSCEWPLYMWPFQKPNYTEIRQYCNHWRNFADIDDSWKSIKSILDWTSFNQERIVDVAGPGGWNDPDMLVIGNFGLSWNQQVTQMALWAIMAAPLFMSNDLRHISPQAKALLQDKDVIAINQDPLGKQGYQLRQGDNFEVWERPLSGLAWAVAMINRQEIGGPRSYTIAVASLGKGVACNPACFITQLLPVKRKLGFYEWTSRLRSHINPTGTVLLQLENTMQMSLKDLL
Starred values were filed as active, the others as inactive; ? = inconclusive; . = not tested or not shown; [ ] = another dose, or the depositor's remark. Unless noted, calls come from the whole dose curve; as a rule, active = well fitted curve in the direction sought with a large enough effect; inconclusive = small, poorly fitted or top-dose-only effect, or another doubt; inactive = no such curve, though single readings can be large; an effect the other way counts as inactive or inconclusive. Unless noted, % is set by controls: 0 for no effect and ±100 for the full control effect.

SMILES	PNC inhibitor	ALDH1A1 block	aGal spleen mod	12-hLO inh	HPGD block	GLA inh pH 4.5
COCc1cc(=O)[nH]c(Nc2nc(C)c3ccccc3n2)n1	-23	20µM*	6%	10%	-16%	-8
CCN(CC)C(C)CN1c2ccccc2Sc2ccccc21 (configuration not stated)	.	?	20%	13µM*	?	-10
Cc1nc(NC2CCCCC2)c2nc(-c3ccccc3)n(CCCN3CCOCC3)c2n1	.	?	2%	2%	?	-4
CC(C)N1C(=O)S/C(=C/c2ccc(Sc3nc4ccccc4[nH]3)o2)C1=O	?	7.1µM*	8%	-8%	-27%	-4
C=CCC(Nc1ccco1)c1ccccc1 (configuration not stated)	18	22µM*	0%	-3%	-20%	-1
CN(C)c1nc(SCC(=O)Nc2ccccc2)nc(N2CCOCC2)n1	.	25µM*	-4%	.	.	-13
O=C(Nc1ccc(NC(=O)c2ccccc2Cl)nc1)c1ccncc1	.	-14%	-8%	.	.	-11
Cc1ccsc1C(=O)NC(C)c1ccc2c(c1)OCO2 (configuration not stated)	-119*	10%	-1%	-3%	-8%	1
CCC1CO1 (configuration not stated)	.	-2%	-1%	-1%	-4%	.
Cc1ccc(OCCOc2ccc(Cl)cc2Cl)c([N+](=O)[O-])n1	71	-6%	-2%	1%	32µM*	-6
CCN(CC)S(=O)(=O)c1ccc(C)c(NC(=O)/C=C/c2cccs2)c1	23	0.71µM*	-3%	-1%	-9%	-5
Cc1ccc(C(=O)NCC2CCCO2)cc1[N+](=O)[O-] (configuration not stated)	7	4%	-7%	-4%	-25%	2
CNC1CC(N)[C@H](O)[C@@H](O[C@@H]2OC(CO)C3OC4(OC(C(N)CO)C(O)C(O)C4O)O[C@@H]3[C@H]2O)C1O (some centres not stated)	.	6%	-6%	4%	-1%	6
Cn1c(=O)oc2cc(S(=O)(=O)N3CCCC(C(=O)NC4CCCc5ccccc54)C3)ccc21 (configuration not stated)	-1	3%	-1%	-6%	?	2
CCOC(=O)OCC1OC(C#Cc2ccc(C(C)(C)C)cc2)C=CC1OC(=O)OCC (configuration not stated)	.	-8%[13.5 µM]	-1%[17.5 µM]	.	.	.
COc1ccc(-c2c(C#N)sc(C(N)=O)c2-c2ccc(OC)cc2)cc1	.	2µM*	11%	.	.	-9
COc1ccc(CC(=O)NCCC2=CCCCC2)cc1	.	24µM*	6%	.	.	-8
COc1ccccc1NC(=O)c1cc2cc(Br)ccc2cc1O	.	.	10%	.	.	-2
CC1CCN(CCCNC(=O)c2ccc3c(Cl)c4c(nc3c2)CCCC4)CC1	.	.	-1%	.	.	-4
CCn1cc(C(=O)N2CCN(c3ccc(OC)cc3)CC2)c(=O)c2cc(S(=O)(=O)N3CCCCC3)ccc21	.	11µM*	0%	.	.	-4
COc1ccc(CNc2nc(-c3cccnc3)nc3ccccc23)c(OC)c1	.	-6%	-25%	.	.	.
COc1ccc(C(=O)N2CCC[C@@]3(CCN(c4cccc(-c5ccccc5)c4)C3)C2)cc1	.	?	-10%	-30%	-24%	.
CC(=O)[C@H]([C@@H](c1ccccc1)N1CCOCC1)N1CCOCC1	.	.	.	1%[11.4 µM]	.	.
CCn1ncc(Br)c1C(=O)Nc1ccc2c(c1)OCCO2	.	-2%	-1%	.	.	-2
COC(=O)C1=C(C)N(Cc2ccc(OC)cc2)C(=O)C1	24	3%	-1%	-3%	-20%	-3
Cc1[nH]c2ccccc2c1-c1cc(-c2cc(-c3c(C)[nH]c4ccccc34)on2)no1	.	3%[13.5 µM]	.	5%[11.4 µM]	0%	.
OCC#CCSc1nnc(-c2ccccc2Br)o1	7	20µM*	-5%	2%	-19%	2
Cc1ccc(S(=O)(=O)c2nc(-c3ccco3)oc2NCC2CCCO2)cc1 (configuration not stated)	13	10µM*	3%	-3%	-17%	-6
